# Test results published in PubChem BioAssay AID454 (Sanford-Burnham Center for Chemical Genomics, 2006).
# In all, about 10,000 compounds went through this assay and about 25 (0.2%) were called active. The list comes from a sample in which actives are over-represented; it also holds similar structures and randomly drawn compounds. Unmarked numbers belong to inactive results.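 Rule for the calls: active = compound among top-ranked inhibitors of TNF-induced VCAM-1 adhesion protein staining, with the hit upheld by image or statistical review; inactive = the rest, including hits rejected on review.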
# Assay: suppression of endothelial VCAM-1 upregulation – cell-based, plate reader, pooled HUVEC, TNFa stimulus (AID 454)
# Details: HUVEC TNFa-induced VCAM-1 surface immunofluorescence; stronger effect = higher value,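 compound tested at 5 µM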
row,SMILES,inhibition
1,CS(=O)(=O)N1CCc2cc(C(=O)N3CCCCC3)ccc21,inactive
2,CCC(C)(C(=O)NC1CCCCC1)N(Cc1ccco1)C(=O)c1cnccn1 (centres undefined),inactive
3,CCOc1ccccc1N1CCN(c2nc3ccccc3nc2C(C#N)C(=O)OC)CC1 (centres undefined),inactive
4,Cc1c(C)c2ccc(OC3CCCCC3=O)cc2oc1=O (centres undefined),inactive
5,Cn1c(=O)cc(OCCCC(=O)N2CCCCC2)c2ccccc21,101% (active)
6,Cc1nc(-c2ccccc2)sc1C(N)=O,inactive
7,CCOC(=O)c1cnc(-n2nc(C)cc2C)nc1N1CC(C)OC(C)C1 (centres undefined),inactive
8,COc1ccccc1NC(=O)CSc1nnc(-c2ccncc2)n1CC1CCCO1 (centres undefined),inactive
9,O=C(CN(Cc1ccc(F)cc1)C(=O)Cn1nnc2ccccc21)NCC1CCCO1 (centres undefined),inactive
10,COc1cc(CC(=O)Nc2ncc(C)s2)cc(OC)c1OC,inactive
11,Cc1cc(-n2c(C)cc(C(=O)CSc3nnnn3-c3ccc(Cl)cc3)c2C)no1,inactive
12,CSc1ncc(Cl)c(C(=O)Nc2ccc(S(=O)(=O)N3CCOCC3)cc2)n1,inactive
13,CC(=O)[C@H]1CC[C@H]2[C@@H]3CCC4=CC(=O)CC[C@]4(C)[C@H]3CC[C@]12C,96.7% (active)
14,Cc1ccc(O)c(-c2cc(C(=O)Nc3ccc(S(=O)(=O)N4CC(C)OC(C)C4)cc3)[nH]n2)c1 (centres undefined),inactive
15,CCCC1Cc2c(sc3ncnc(N)c23)CO1 (centres undefined),inactive
16,COc1ccc(-c2cc(C(=O)NCc3ccc(Cl)cc3)no2)cc1OC,inactive
17,CC1=CCC2C(=O)N(c3nc(C)cc(C)n3)C(=O)C2C1 (centres undefined),inactive
18,CCOC(=O)CS(=O)(=O)c1nc(-c2ccccc2)cc(C(F)(F)F)n1,inactive
19,COc1ccc(S(=O)(=O)N2CN(Cc3ccco3)c3nc4ccccc4nc32)cc1,inactive
20,COc1cccc(OCCn2ccnc2)c1,inactive

row,SMILES,inhibition
1,CCN1CCN(C(c2ccc(F)cc2)c2nnnn2Cc2cccs2)CC1 (centres undefined),inactive
2,COc1ccccc1CC(=O)NCc1ccc2c(c1)OCO2,inactive
3,CCOc1ccccc1NC(=O)CCN1CCN(S(=O)(=O)c2ccc(Br)cc2)CC1,inactive
4,COCCCNC(=O)CCn1c(=O)c2ccccc2n(CC(=O)Nc2ccc(C)cc2C)c1=O,inactive
5,O=C(CCSc1nccn1Cc1ccccc1)N1CCOCC1,inactive
6,Cc1cc(C)n(-c2nc3ccccc3c(=O)n2OCCOc2ccccc2)n1,inactive
7,COc1cccc(NC(=O)N2CCC(N3CCCCC3)CC2)c1,inactive
8,O=C1c2ccccc2C(Nc2ccc3nc(-c4cccnc4)[nH]c3c2)N1Cc1ccco1 (centres undefined),79.2% (active)
9,C1=CC2CC1CC2CN1CCN(c2ccccc2)CC1 (centres undefined),inactive
10,CCOC(=O)c1ccccc1NC1CC(=O)N(c2ccccc2C)C1=O (centres undefined),inactive
11,Cc1ccc(-c2cc(C(F)F)nc(N3CCC(C)CC3)n2)cc1,inactive
12,CN(c1ccc(OCc2nnc(-c3ccccc3)o2)cc1)S(=O)(=O)c1ccccc1,inactive
13,O=C(Nc1nc2c(s1)CCc1ccccc1-2)c1cccs1,inactive
14,CCN1CCN(Cc2ccc(NC(=O)Nc3ccc(SC)cc3)cc2)CC1,inactive
15,O=S1(=O)C=C(Sc2nnc(-c3ccccc3)o2)c2ccccc21,inactive
16,CC(=O)NC(CCS(C)(=O)=O)C(=O)Nc1cccc2ccccc12 (centres undefined),inactive
17,CC(=O)N1CCN(S(=O)(=O)c2cccc(C(=O)Nc3ccc4c(c3)CCC4)c2)CC1,inactive
18,CCC1CCCCN1S(=O)(=O)c1ccc(C(=O)Nc2nnc(-c3ccccc3Cl)o2)cc1 (centres undefined),inactive
19,O=C(COC(=O)c1ccco1)NCc1cccs1,inactive
20,COc1ccccc1Nc1nc(N)nc(CN2CCN(c3ccccc3F)CC2)n1,inactive

row,SMILES,inhibition
1,Cn1c(-c2ccccc2)cc(=O)c2ccccc21,inactive
2,COC(=O)c1sc(NC(=O)COc2ccccc2OC)nc1C,inactive
3,CCOC(=O)c1ccc(N=c2sc(C(=O)OC)cc(=O)n2Cc2ccco2)cc1,95.5% (active)
4,CCN(CC)C(=O)c1ccc(O)c(OC)c1,inactive
5,Clc1ccc(OCc2nnc(SCCN3CCCCC3)n2Cc2ccco2)cc1,82.9% (active)
6,COc1cc(/C=C/C(=O)CC(=O)/C=C/c2ccc(O)c(OC)c2)ccc1O,85.5% (active)
7,CCOC(=O)c1ccc(NC(=O)CSCc2ccco2)cc1,inactive
8,CCC(C(=O)NC(C)CCc1ccco1)n1nc(C)n2c(cc3occc32)c1=O (centres undefined),inactive
9,O=c1nc(N2CCCC2)nc(Nc2ccccc2)[nH]1,inactive
10,CCOC(=O)c1cccc(NC2c3ccccc3C(=O)N2Cc2ccco2)c1 (centres undefined),inactive
11,COc1cc(OC)c2c(c1)OC(c1ccc(OC)c(OC)c1)C(O)C2=O (centres undefined),inactive
12,Clc1cccc(-c2nnc3sc(-c4ccccc4)nn23)c1,inactive
13,COC(=O)CC1SCCNC1=O (centres undefined),inactive
14,Oc1ccc(Nc2nc(-c3ccc(O)cc3)cs2)cc1,106% (active)
15,O=C(Nc1ccc(-c2noc(-c3cccs3)n2)cc1)c1cccnc1,inactive
16,Cc1ccccc1-c1nc(CN2CCC(C(=O)NCc3cccnc3)CC2)c(C)o1,inactive
17,COc1ccc(C2=Nn3c(nnc3-c3ccccc3)SC2)cc1OC,inactive
18,Cc1ccc(-n2c(=O)[nH]c3c(C(N)=O)nc(CC(C)C)nc32)cc1,inactive
19,Cc1nn(-c2ccc(F)cc2)c2c1cc(C#N)c1nc3ccccc3n12,inactive
